Among the data in ChEMBL document CHEMBL1961873, “Compounds: GSK PKIS; Assays: Nanosyn kinase panel” (2012) are inhibition values, retold here.

The target of experiment [1] is Sphingosine kinase 1 (Homo sapiens) (UniProt Q9NYA1). The settings on record: at 1 µM.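 Note: mean SPHK1 inhibition value reported from the GSK PKIS kinase panel screen.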
For experiment [2], the target named is T1, Sphingosine kinase 2 (Homo sapiens) (UniProt Q9NRA0).
T1 sequence (whole entry): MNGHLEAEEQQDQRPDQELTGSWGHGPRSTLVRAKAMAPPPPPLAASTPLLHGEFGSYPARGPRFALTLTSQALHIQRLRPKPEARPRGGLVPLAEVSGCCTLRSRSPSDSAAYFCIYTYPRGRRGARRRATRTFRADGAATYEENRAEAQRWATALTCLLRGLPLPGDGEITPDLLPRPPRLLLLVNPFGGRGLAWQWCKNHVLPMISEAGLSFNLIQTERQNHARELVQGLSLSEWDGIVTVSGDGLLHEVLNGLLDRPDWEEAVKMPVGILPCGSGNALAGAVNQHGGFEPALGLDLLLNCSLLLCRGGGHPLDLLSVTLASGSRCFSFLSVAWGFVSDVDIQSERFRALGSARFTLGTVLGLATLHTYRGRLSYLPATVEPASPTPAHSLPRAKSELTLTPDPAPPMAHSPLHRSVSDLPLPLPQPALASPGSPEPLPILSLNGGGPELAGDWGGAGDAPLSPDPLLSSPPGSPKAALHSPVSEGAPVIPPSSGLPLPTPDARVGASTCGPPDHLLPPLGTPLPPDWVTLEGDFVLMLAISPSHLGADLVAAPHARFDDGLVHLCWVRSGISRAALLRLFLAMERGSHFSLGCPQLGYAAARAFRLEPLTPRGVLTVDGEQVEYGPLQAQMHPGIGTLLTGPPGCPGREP
The conditions noted are these: at 0.1 µM.

The target in experiment [3] is T1, Sphingosine kinase 2 (Homo sapiens). The conditions noted are these: at 1 µM.
Experiment [4] deals with Casein kinase II subunit alpha (Homo sapiens) (UniProt P68400). The settings on record: at 0.1 µM.
Chain of Casein kinase II subunit alpha (Homo sapiens) (P68400 whole entry, looked up): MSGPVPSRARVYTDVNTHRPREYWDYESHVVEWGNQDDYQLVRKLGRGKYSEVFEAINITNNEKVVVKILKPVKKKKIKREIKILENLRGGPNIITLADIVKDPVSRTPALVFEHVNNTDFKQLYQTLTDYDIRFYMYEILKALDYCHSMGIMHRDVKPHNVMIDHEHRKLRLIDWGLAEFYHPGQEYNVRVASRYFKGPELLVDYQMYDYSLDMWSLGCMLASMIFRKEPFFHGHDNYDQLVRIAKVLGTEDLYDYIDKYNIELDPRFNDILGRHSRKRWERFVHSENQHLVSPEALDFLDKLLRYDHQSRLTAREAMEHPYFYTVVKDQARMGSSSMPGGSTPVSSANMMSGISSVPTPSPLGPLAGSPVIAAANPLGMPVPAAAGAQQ
For experiment [5] the target is unchanged. The settings on record: at 1 µM.
Experiment [6] has as its target T2, Inhibitor of nuclear factor kappa-B kinase subunit alpha (Homo sapiens) (UniProt O15111).
T2 sequence (whole entry): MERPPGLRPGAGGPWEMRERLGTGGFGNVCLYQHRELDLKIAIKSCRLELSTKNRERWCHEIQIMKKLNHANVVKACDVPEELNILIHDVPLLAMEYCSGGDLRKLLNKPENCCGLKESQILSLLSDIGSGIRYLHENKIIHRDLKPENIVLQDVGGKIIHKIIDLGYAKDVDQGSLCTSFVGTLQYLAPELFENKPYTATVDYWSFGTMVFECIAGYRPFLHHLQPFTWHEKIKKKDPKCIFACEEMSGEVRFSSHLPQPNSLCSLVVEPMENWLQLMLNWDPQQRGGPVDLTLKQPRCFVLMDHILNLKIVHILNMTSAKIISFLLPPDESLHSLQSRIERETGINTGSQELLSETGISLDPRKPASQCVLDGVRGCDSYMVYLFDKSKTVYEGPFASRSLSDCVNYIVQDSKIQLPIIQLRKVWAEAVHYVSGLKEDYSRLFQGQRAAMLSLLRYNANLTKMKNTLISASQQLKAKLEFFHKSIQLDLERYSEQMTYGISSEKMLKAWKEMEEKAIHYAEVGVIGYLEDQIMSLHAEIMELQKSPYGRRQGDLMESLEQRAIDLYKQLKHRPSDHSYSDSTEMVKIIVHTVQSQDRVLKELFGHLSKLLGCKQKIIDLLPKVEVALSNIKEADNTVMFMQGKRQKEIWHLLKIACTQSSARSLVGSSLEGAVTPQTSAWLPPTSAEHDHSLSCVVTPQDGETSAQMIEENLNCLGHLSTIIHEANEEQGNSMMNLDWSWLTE
The conditions noted are these: at 0.1 µM.

Experiment [7] concerns the target T2, Inhibitor of nuclear factor kappa-B kinase subunit alpha (Homo sapiens). The settings on record: at 1 µM.
The target in experiment [8] is T3, Inhibitor of nuclear factor kappa-B kinase subunit beta (Homo sapiens) (UniProt O14920).
T3 sequence (whole entry): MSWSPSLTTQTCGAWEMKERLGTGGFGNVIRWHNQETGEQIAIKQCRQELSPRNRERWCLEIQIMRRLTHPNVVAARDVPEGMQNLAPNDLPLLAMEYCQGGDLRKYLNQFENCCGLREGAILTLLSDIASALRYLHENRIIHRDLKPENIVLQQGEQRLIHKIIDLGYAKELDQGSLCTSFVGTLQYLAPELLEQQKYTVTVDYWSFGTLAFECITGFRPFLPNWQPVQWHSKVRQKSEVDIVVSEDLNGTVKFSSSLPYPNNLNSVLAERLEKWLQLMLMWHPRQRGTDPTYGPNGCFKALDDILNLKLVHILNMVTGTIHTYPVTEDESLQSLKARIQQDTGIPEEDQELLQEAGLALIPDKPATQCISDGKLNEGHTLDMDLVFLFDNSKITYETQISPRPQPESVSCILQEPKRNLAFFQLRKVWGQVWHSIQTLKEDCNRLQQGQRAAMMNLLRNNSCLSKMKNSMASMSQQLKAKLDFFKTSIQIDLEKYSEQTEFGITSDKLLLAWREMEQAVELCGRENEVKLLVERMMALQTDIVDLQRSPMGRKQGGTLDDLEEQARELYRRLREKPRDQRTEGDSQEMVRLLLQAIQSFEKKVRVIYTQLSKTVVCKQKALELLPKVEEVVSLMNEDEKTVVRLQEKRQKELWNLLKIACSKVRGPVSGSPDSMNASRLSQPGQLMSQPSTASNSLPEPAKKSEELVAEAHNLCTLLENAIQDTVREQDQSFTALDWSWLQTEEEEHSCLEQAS
The conditions noted are these: at 0.1 µM.

Experiment [9] concerns the target T3, Inhibitor of nuclear factor kappa-B kinase subunit beta (Homo sapiens). The conditions noted are these: at 1 µM.
For experiment [10], the target named is T4, Inhibitor of nuclear factor kappa-B kinase subunit epsilon (Homo sapiens) (UniProt Q14164).
T4 sequence (whole entry): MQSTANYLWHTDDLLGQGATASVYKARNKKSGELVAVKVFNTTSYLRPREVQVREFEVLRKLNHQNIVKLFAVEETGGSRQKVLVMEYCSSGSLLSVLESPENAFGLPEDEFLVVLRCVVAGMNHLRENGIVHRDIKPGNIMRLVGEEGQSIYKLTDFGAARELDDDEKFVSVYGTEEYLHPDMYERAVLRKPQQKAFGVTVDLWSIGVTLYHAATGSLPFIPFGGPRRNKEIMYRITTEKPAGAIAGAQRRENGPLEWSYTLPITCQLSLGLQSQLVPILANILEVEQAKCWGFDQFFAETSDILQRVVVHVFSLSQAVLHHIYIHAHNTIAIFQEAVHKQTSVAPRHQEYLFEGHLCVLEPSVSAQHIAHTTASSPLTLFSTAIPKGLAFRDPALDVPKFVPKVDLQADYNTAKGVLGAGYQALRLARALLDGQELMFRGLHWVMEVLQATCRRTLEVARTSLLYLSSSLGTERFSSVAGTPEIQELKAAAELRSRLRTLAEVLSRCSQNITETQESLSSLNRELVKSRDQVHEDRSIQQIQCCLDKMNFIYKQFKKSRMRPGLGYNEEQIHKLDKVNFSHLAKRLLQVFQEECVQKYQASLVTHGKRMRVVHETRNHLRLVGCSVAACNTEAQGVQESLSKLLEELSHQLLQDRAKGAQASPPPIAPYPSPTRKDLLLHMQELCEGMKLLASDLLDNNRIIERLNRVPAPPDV
The settings on record: at 0.1 µM.

The target in experiment [11] is T4, Inhibitor of nuclear factor kappa-B kinase subunit epsilon (Homo sapiens). The settings on record: at 1 µM.
Experiment [12] addresses T5, Serine/threonine-protein kinase Nek1 (Homo sapiens) (UniProt Q96PY6).
T5 sequence (whole entry): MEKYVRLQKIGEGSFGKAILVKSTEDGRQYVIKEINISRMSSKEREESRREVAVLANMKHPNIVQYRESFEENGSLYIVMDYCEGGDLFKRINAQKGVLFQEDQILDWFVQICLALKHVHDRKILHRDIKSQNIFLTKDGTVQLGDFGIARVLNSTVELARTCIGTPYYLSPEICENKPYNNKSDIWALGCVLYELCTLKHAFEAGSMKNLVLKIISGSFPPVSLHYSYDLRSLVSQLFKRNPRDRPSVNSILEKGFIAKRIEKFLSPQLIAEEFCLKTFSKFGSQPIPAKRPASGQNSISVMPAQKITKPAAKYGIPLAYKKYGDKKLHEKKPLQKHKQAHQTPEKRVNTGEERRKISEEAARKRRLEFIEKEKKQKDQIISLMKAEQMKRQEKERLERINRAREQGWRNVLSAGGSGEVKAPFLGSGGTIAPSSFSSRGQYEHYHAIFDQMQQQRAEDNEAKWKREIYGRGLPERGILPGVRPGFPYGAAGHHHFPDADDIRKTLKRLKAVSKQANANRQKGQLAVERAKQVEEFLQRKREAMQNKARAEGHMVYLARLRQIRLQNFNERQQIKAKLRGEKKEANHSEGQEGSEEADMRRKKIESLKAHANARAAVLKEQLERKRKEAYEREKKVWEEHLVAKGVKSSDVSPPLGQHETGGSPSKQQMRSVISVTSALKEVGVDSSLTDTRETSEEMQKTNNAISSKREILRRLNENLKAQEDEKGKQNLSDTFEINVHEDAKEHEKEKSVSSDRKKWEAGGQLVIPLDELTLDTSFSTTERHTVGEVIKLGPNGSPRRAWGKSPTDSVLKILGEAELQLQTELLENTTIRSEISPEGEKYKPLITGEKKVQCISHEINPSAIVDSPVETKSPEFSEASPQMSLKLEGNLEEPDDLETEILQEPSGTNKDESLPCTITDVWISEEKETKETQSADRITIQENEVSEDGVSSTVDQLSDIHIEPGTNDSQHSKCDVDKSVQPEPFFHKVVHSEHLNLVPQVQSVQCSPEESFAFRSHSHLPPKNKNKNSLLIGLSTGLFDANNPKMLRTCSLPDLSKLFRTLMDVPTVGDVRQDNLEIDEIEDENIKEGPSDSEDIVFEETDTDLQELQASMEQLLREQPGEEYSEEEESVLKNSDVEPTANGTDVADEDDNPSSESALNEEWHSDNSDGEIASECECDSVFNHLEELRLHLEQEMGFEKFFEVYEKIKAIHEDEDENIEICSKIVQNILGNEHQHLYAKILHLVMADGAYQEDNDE
The conditions noted are these: at 0.1 µM.

Experiment [13] concerns the target T5, Serine/threonine-protein kinase Nek1 (Homo sapiens). The settings on record: at 1 µM.
Experiment [14] has as its target T6, Serine/threonine-protein kinase Nek2 (Homo sapiens) (UniProt P51955).
T6 sequence (whole entry): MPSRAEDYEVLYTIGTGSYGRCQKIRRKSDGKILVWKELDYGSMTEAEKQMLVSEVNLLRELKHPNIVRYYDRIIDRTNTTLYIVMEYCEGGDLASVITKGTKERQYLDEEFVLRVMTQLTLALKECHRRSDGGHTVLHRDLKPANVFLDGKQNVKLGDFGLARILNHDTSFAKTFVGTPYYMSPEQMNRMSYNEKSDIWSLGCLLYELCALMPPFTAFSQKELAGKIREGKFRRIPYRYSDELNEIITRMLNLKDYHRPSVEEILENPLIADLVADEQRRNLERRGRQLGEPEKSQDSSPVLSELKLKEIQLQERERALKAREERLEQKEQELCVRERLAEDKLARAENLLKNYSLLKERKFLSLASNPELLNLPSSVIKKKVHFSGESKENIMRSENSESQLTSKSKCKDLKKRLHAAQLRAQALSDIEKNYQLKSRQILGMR
The conditions noted are these: at 0.1 µM.

For experiment [15], the target named is T6, Serine/threonine-protein kinase Nek2 (Homo sapiens). The conditions noted are these: at 1 µM.
For experiment [16], the target named is Serine/threonine-protein kinase Nek6 (Homo sapiens) (UniProt Q9HC98). The settings on record: at 0.1 µM.
Chain of Serine/threonine-protein kinase Nek6 (Homo sapiens) (Q9HC98 whole entry): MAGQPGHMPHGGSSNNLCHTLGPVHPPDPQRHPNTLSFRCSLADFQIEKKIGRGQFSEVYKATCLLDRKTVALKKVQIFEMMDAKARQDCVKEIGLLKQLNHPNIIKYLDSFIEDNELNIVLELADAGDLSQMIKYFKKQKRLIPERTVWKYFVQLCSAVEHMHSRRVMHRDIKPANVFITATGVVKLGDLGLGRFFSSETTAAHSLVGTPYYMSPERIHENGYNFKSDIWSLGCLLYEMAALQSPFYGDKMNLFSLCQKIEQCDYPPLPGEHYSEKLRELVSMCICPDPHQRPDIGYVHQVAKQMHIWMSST
Experiment [17] shares this target. The settings on record: at 1 µM.
Experiment [18] concerns the target Serine/threonine-protein kinase Nek7 (Homo sapiens) (UniProt Q8TDX7). The conditions noted are these: at 0.1 µM.
The target is the same in experiment [19]. The conditions noted are these: at 1 µM.

Chain of Serine/threonine-protein kinase Nek7 (Homo sapiens) (Q8TDX7 whole entry, looked up): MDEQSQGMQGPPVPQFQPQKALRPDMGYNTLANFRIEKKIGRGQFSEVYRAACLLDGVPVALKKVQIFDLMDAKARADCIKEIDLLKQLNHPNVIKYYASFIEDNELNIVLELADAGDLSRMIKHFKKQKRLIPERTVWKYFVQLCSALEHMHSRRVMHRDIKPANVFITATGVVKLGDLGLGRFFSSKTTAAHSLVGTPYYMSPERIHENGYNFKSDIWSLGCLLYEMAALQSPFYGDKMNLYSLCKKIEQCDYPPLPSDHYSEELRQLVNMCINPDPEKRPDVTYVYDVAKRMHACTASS
Chain of Sphingosine kinase 1 (Homo sapiens) (Q9NYA1 whole entry): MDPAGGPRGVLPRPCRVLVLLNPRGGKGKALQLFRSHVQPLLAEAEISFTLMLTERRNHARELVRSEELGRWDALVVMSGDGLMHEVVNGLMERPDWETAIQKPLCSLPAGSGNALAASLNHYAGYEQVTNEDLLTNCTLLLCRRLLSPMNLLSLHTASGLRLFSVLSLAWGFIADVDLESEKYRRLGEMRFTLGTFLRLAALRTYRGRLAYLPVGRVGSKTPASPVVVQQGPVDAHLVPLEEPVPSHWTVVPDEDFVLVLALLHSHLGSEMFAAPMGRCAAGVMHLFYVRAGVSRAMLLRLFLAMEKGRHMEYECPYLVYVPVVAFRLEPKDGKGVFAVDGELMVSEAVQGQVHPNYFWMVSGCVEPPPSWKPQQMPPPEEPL

With `c1ccc(-c2n[nH]cc2-c2ccnc(-c3ccc(OCCN4CCOCC4)cc3)c2)nc1`, the inhibition (as a rule, the drop in the measured response relative to a control, in per cent) is -1.7% in [1]; 0.79% in experiment [2]; -2.14% in experiment [3]; -3.28% in experiment [4]; -4.72% in experiment [5]; -2.42% in experiment [6]. For the same compound, the inhibition in [7] was -8.48%; in [8] it was -4.16%; in [9], -6.86%; in [10], -5.44%; in [11] it was -6.6%; in experiment [12], 1.71%. For the same compound, the inhibition was -2.23% in experiment [13]; -2.95% in experiment [14]; -2.74% in experiment [15]; -1.49% in experiment [16]; -2.27% in experiment [17]; -5.33% in experiment [18]. Moreover, the inhibition in experiment [19] was -3.67%.
